The first assay has as its target ANG. In words: pooled miR-30 sensor sort-seq; sequence = guide strand. The settings on record: shRNA.
TTATCCTGAGCCAGGGTCGGTG: the sensor-assay potency score (higher = more potent) was -1.46.

TTGATGTCTTTGCAGGGTGAGG: the sensor-assay potency score (higher = more potent) was -1.52.

For TTTCTCTGTGAGGGTTTCCATT, the sensor-assay potency score (higher = more potent) is -0.964.

In the case of TTGTTGCCATGAATAAATGTGT, the sensor-assay potency score (higher = more potent) is -0.656.

As for TGGTTTGGCATCATAGTGCTGG, the sensor-assay potency score (higher = more potent) was -0.375.

As to TTTGGCATCATAGTGCTGGGTC, the sensor-assay potency score (higher = more potent) is 0.651.

As for TTAGGTTTTCTCTGTGAGGGTT, the sensor-assay potency score (higher = more potent) stood at 0.674.

Consider TTCACAAGCAACAACAACGTTT, for which the sensor-assay potency score (higher = more potent) is -0.418.

With TCACAGATGGCCTTGATGCTGC, the sensor-assay potency score (higher = more potent) was -0.333.

For the sequence TTGCCATGAATAAATGTGTTGA, the sensor-assay potency score (higher = more potent) was -0.499.

In the case of TTTCACAGTATCTGTCATCCCG, the sensor-assay potency score (higher = more potent) amounted to 0.634.

The next assay concerns the target ANK1. The description is as above. The settings on record: shRNA.
TTGATGTTTCCATAGTGACTGG: the sensor-assay potency score (higher = more potent) was -0.739.

Sequence TTGTGCAGCATCTTGCAGGTAT registered a sensor-assay potency score (higher = more potent) of 0.193.

Consider TAGCTTCGGCACAAAATCCAGC, for which the sensor-assay potency score (higher = more potent) was -0.878.

As to TAGAATGATTTCTTTGTGCAGA, the sensor-assay potency score (higher = more potent) is -0.0456.

With TCTATCTGTCGAACCACCTTGC, the sensor-assay potency score (higher = more potent) was determined as 0.271.

TTCTCTTCATCAACATCCCTGG: the sensor-assay potency score (higher = more potent) is -0.331.

On to TTGCAGGTATGAGACAATCGAG, for which the sensor-assay potency score (higher = more potent) was -1.

Turning to TTGGTCTTGGTTTCTATCTGGG, the sensor-assay potency score (higher = more potent) was -0.274.

For TCGGTGACCGCGTCGATCGAGG, the sensor-assay potency score (higher = more potent) was -1.26.

TTAGTGACAAGCTCATCCGGGA: the sensor-assay potency score (higher = more potent) was -0.401.

As for TTCATCTTCCGAGACATCCAGG, the sensor-assay potency score (higher = more potent) is -0.548.

Regarding TCTCTTCTGACCTCTGACCTTC, the sensor-assay potency score (higher = more potent) is -0.43.

Turning to TATCTGTCGAACCACCTTGCGA, the sensor-assay potency score (higher = more potent) is -1.29.

Sequence TTCTAGAATGATTTCTTTGTGC had a sensor-assay potency score (higher = more potent) of 0.132.

As for TGTGGTGTGAAATTGACGCTGG, the sensor-assay potency score (higher = more potent) was found to be 0.797.

Consider TTGACTTTGGCTTTGTTCTGGA, for which the sensor-assay potency score (higher = more potent) was 0.642.

Turning to TGGACAAGTCTATCTGTCGAAC, the sensor-assay potency score (higher = more potent) is -1.67.

Regarding TCATCTGTCATGCAGTAGCAGC, the sensor-assay potency score (higher = more potent) is -1.12.

For TCGTATTGCAACAGGAGCCGGA, the sensor-assay potency score (higher = more potent) is -0.769.

The record behind these values is the OligoGym collection.
Also: reference of the scale not given here.
